Test results reported in PubChem BioAssay AID588405 (Sanford-Burnham Center for Chemical Genomics, 2011).
Out of some 360,000 compounds screened, about 6,200 (1.7%) were called active. For the sample, actives were picked, then their nearest neighbours and some compounds at random. Values without a mark were called inactive.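 How the source made its calls: active means inhibition of at least 50% at 20 µM; inactive means the rest.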

Assay: inhibition of PEG-3 promoter activity – cell-based, HeLa, luciferase luminescence, primary screen (AID 588405)
Details: HeLa PEG-Prom luciferase reporter, overnight, at 20 µM, stronger effect = higher value

In order of falling inhibition:
1. COc1ccccc1CNC(=O)c1cc(-c2cc(Cl)ccc2C)n[nH]1  32.1%
2. OC(c1ccc(F)cc1)c1ncc(-c2cccc(C(F)(F)F)c2)[nH]1 (stereo unspecified)  25.3%
3. C=CC(=O)Nc1ccc(Nc2ccnc(Nc3ccc(N4CCN(C)CC4)cc3)n2)cc1  20.3%
4. CCOc1c(Nc2cccc(Cl)c2)c(=O)c1=O  19%
5. CCOC(=O)C1=CC[C@@H](c2ccccc2)N(S(=O)(=O)c2ccc(C)cc2)[C@H]1c1cccc(OC)c1  14.6%
6. CC(C)Oc1ccc(CN2CCC2(C)C(=O)NCc2ccc(C(F)(F)F)cc2)cc1 (stereo unspecified)  14.4%
7. CCCCNC(=O)c1nc(C2CCN(S(=O)(=O)c3ccc(F)c(F)c3)CC2)oc1-c1cccc(C(F)(F)F)c1  13.3%
8. CCC(C)Sc1nc2c(c(=O)[nH]c(=O)n2C)n1CC(O)COc1cccc2ccccc12 (stereo unspecified)  12.2%
9. CCc1nc2c(OCCOc3ccccc3)cccn2c1N(C)C(=O)c1ccc(OC)cc1  11.8%
10. O=C(CN1C(=O)NC2(CCOc3ccccc32)C1=O)Nc1cccc([N+](=O)[O-])c1 (stereo unspecified)  10.4%
11. CC(=O)N1CCN(S(=O)(=O)c2ccc(C)c([N+](=O)[O-])c2)C1C(C)C (stereo unspecified)  9.74%
12. CCCS(=O)(=O)NC(=O)C1(C)CCCN(C(=O)c2cc(C)on2)C1 (stereo unspecified)  9.06%
13. O=C(CC[C@H]1O[C@@H](n2ccc(=O)[nH]c2=O)[C@H](O)[C@@H]1O)N[C@H](Cc1ccccc1)C(=O)NCc1ccco1  8.94%
14. CN(C)CCNC(=O)/C(=C/c1cccc([N+](=O)[O-])c1)NC(=O)c1ccccc1  7.34%
15. CC1(c2nnc(Cc3ccccc3)o2)CC(c2ccccc2F)=NO1 (stereo unspecified)  7.03%
16. CCOC(=O)N1CCN(C(=O)c2n[nH]c(=O)c3ccccc23)CC1  6.99%
17. O=C(NCc1ccco1)c1cccc(-c2ccc3nncn3c2)c1  6.82%
18. S=C(NCCCc1ccccc1)Nc1ccc(Br)cc1  5.05%
19. CCc1nc2ccc(C(=O)NC3CCN(Cc4ccccc4)CC3)cn2c1N(CC)CCOC  4.85%
20. O=S(=O)(Nc1cccc(-n2cnnn2)c1)c1cnc(Cl)c(Cl)c1  3.56%
21. C=CCn1c2c(c3ccccc31)CCC2  2.5%
22. CCOC(=O)C(C(=O)OCC)C(C#N)c1ccccc1 (stereo unspecified)  1.45%
23. COc1ccc(S(=O)(=O)NC(=O)C2(C)CCN2C(=O)COc2ccc(Cl)cc2)cc1 (stereo unspecified)  0.32%
24. Cc1ccc(CNC(=O)c2cccnc2Cl)cc1  -0.53%
25. NC(=O)COC(=O)c1cc(S(=O)(=O)N2CCN(c3ccccc3)CC2)ccc1Cl  -0.58%
26. Cc1ccccc1OCCC(=O)OCC(=O)NC(C)c1ccccc1 (stereo unspecified)  -0.76%
27. Cc1nc(C(F)(F)F)ccc1C(=O)N1CCC1(C)C(=O)NS(=O)(=O)c1ccc(F)cc1F (stereo unspecified)  -1.89%
28. CC1(C(=O)NCc2ccc3c(c2)OCO3)CCN1C(=O)Cc1cccs1 (stereo unspecified)  -1.89%
29. CC(=O)NN=C(C)c1ccc(NC(=O)C2CC2)cc1  -1.94%
30. CN(C)CCCOc1ccc(-c2ccc3nccn3c2)cn1  -2.16%
31. CCOC(=O)N1CCN(C(=O)Cn2cnc3ccccc3c2=O)CC1  -3.74%
32. CN1CCN(C(=O)c2ccc(-c3cc4nc(NCc5cccnc5)n(C)c(=O)c4s3)cc2)CC1  -4.53%
33. O=C(Nc1ccc(F)cc1)Nc1nnc([C@H]2C[C@H](O)[C@@H](CO)O2)s1  -5.07%
34. CCCc1ccc(C(O)c2ncc(-c3cccc(OC)c3)[nH]2)cc1 (stereo unspecified)  -5.53%
35. CC1CC(C)CN(CCOc2cccc3ccccc23)C1 (stereo unspecified)  -6.14%
36. CCN(CC)S(=O)(=O)c1ccc(NC(=O)c2cnc(C)cn2)cc1  -6.33%
37. COc1ccccc1N(C)S(=O)(=O)c1ccc(Cl)c(C(=O)N2CCC(C(N)=O)CC2)c1  -7.62%
38. Cc1cc2nc(-c3ccc(Cl)cc3)c(Cc3cccc(F)c3)n2c(C)c1Br  -7.74%
39. O=C(Nc1ccc(N2CCOCC2)cc1)c1cccc2c(-c3ccc(F)c(F)c3)coc12  -8.12%
40. CCOc1ccc(CCN2C(=O)c3cccnc3C2=O)cc1OCC  -9.6%
41. Cc1occc1C(=O)N/N=C/c1ccc(-c2cccc([N+](=O)[O-])c2)o1  -11.9%
42. COc1ccc(OC)c(NC(=O)c2sc3nc(C)cc(C)c3c2N)c1  -12.4%
43. COc1cc(CN2CCNC(=O)C2CC(=O)NCCc2ncccc2C)cc(OC)c1 (stereo unspecified)  -16.1%
44. COc1ccc(OC)c(Cc2nnc(CCC(=O)NC3CCCC3)o2)c1  -30.2%
45. O=C(/C=C/c1ccc(Cl)cc1)Nc1ccc(Br)cn1  -33.7%

With `NCCCNC(=S)NCCCN(Cc1ccc(Cl)cc1)c1ccc(Br)cn1` the inhibition was 85.8% (active).
For `S=C(NCCCc1cnc[nH]1)NCCCN(Cc1ccc(Cl)c(Cl)c1)c1ccc(Br)cn1`, the inhibition was 98.4% (active).
For `COc1ccc(OC)c(Cc2cnc3nc(N)nc(N)c3c2C)c1`, the inhibition was 54.3% (active).
For `NC1=CC(=O)C(=O)c2cccnc21`, the inhibition was 69.9% (active).
With `Cc1ccc(C(=O)N/C(=C/c2ccc(-c3cccc([N+](=O)[O-])c3)o2)C(=O)NCCCN(C)C)cc1` the inhibition was 103% (active).
With `CC(C)c1ccccc1OCC(O)CN(CC(O)COc1cccc2ccccc12)C(C)C` (stereo unspecified) the inhibition was 110% (active).
For `CCN(CC)S(=O)(=O)c1ccc(NC(=O)c2cccnc2Cl)c(NC(=O)c2cccnc2Cl)c1`, the inhibition was 104% (active).
In the case of `CCOC(=O)/C=C/C(=O)OCC(=O)NC(c1ccccc1)c1ccccc1`, the inhibition was 66.3% (active).
With `OCCCNc1nccc(-c2cc(Nc3cccc(Cl)c3)ncn2)n1` the inhibition was 97.8% (active).
With `CCOC(=O)N1CCN(C(=O)c2nn(-c3ccc(C)cc3)c(=O)c3c2c2ccccc2n3C)CC1` the inhibition was 58.2% (active).
For `NC(=O)C1CCN(C(=O)c2cc(S(=O)(=O)N3CCN(c4ccccc4)CC3)ccc2Cl)CC1`, the inhibition was 56.8% (active).
